Values without a mark were called inactive. The rule behind the calls is not given here.
Molecular target: Pantothenate synthetase (Mycobacterium tuberculosis (strain ATCC 25618 / H37Rv)) (UniProt P9WIL5)
Experiment: Recombinant Mtb pantothenate synthetase (PanC) inhibitors, coupled enzyme, confirmatory (AID 375);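 note: 0% = full reaction with vehicle and 100% = no enzyme background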
Conditions: coupled enzyme assay; at 10 µM, active compounds read high

Chain of Pantothenate synthetase (Mycobacterium tuberculosis (strain ATCC 25618 / H37Rv)) (P9WIL5 whole entry, looked up): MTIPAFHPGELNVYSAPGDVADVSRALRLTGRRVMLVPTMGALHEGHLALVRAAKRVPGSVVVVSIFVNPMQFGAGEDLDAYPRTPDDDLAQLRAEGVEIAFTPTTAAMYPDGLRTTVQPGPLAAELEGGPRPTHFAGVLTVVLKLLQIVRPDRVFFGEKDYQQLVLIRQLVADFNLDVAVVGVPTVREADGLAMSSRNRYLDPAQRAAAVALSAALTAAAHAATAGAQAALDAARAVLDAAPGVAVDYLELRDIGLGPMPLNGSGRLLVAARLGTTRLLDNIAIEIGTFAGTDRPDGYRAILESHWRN

Compound	inhibition
O=C(NC1CCCC1)C1CCCN(S(=O)(=O)c2cccc3cccnc23)C1 (stereo not drawn)	2%
CCc1ccccc1OCCCCN1CCCC1	0%
CCc1ccc(CNCc2cccnc2)cc1	0%
Cn1c(Cc2ccccc2)nnc1SCC(=O)c1ccc(Br)s1	0%
O=S1(=O)CCC(N=Cc2cc(Br)ccc2O)C1 (stereo not drawn)	0%
COc1ccc(-c2nnc(SCC(=O)c3cc(C)n(Cc4cccs4)c3C)o2)cc1	0%
Cc1c(O)c(CN2CCCCC2)cc2c3c(c(=O)oc12)CCC3	2%
CCCCCc1c(C)nc(N2CCc3ccccc32)[nH]c1=O	0%
CCOC(=O)c1sc(NC(=O)CSc2nnnn2-c2ccccc2)c(C(=O)OCC)c1C	0%
CCCCOCCCNC(=O)c1ccccc1OCC	2%
CCCN(CCC)CCNS(=O)(=O)c1ccc2c(c1)oc(=O)n2C	2%
Cc1ccc2nc(SC(C)C(=O)N3CCCC3)[nH]c2c1 (stereo not drawn)	2%
CCCCC(NC(C)=O)c1nc2ccccc2n1CCC (stereo not drawn)	0%
COc1ccc(CSCCN)cc1Cl	0%
COc1ccccc1CNC(=O)C1CCCN(S(=O)(=O)c2cccc3cccnc23)C1 (stereo not drawn)	1%
O=S(=O)(c1ccc(Br)s1)N1CCCCC1	0%
CN=c1sc2ccccc2n1CC(O)COCc1ccco1 (stereo not drawn)	0%
CCN(CC)CCCN1C(=O)C(=O)/C(=C(/O)c2ccc(C)cc2)C1c1ccccn1 (stereo not drawn)	3%
Cc1ccnc(NS(=O)(=O)c2ccc(N=CC3=C(O)CC(C)(C)CC3=O)cc2)n1	11%
Cc1cccc(-n2ncc3c(N)ncnc32)c1	3%
FC(F)(F)c1nnc2sc(-c3cccs3)nn12	4%
O=C(Nc1ccc(N2CCCCC2)cc1)c1ccc(F)cc1	0%
CCc1nnc(NC(=O)c2ccc(S(=O)(=O)NCC(C)C)cc2)s1	0%
COc1ccc(S(=O)(=O)NC(CC(=O)NCc2ccco2)c2ccco2)cc1 (stereo not drawn)	3%

Compound	inhibition
O=C(CC1Oc2ccccc2NC1=O)NCCCN1CCOCC1 (stereo not drawn)	0%
CC1=C(C(=O)N2CCCCC2)C2(CCC(C)CC2)OC1=O (stereo not drawn)	12%
Cc1cccc(C)c1OCC(=O)Nc1cccc(NC(=O)c2ccco2)c1	12%
CC(=O)c1ccc(NC(=O)CSc2nnc(-c3ccoc3C)n2Cc2ccccc2)cc1	0%
Cc1ccc(-n2ncc3c(N4CCCC(C)C4)ncnc32)c(C)c1 (stereo not drawn)	5%
Cc1cnc(C(=O)Nc2ccc(-n3cnnn3)cc2)cn1	14%
Cc1cc(C(=O)Nc2ccccc2C#N)n(-c2ccccc2)n1	0%
Cc1nc(C)c(C(=O)OCC(=O)N2CCN(c3ccccc3)CC2)s1	0%
O=C(C1=C(O)C(=O)N(Cc2ccccc2)C1c1ccncc1)c1ccco1 (stereo not drawn)	0%
CC1CCN(S(=O)(=O)c2cn(CC(=O)N3CCN(C)CC3)c(=O)c3ccccc23)CC1	4%
CC1(C)Oc2ccc3ccc(=O)oc3c2C(N2CCCCC2)C1O (stereo not drawn)	0%
CCn1nccc1C(=O)Nc1cc(Cl)ccc1Cl	0%
CCCc1cc(=O)[nH]c(SCc2ccccc2)n1	0%
CCc1ccc(N2CC(C(=O)OCC(=O)Nc3cc(C)on3)CC2=O)cc1 (stereo not drawn)	0%
COC(=O)c1ccc(NC(=O)C(C)N2C(=O)c3ccccc3C2=O)cc1 (stereo not drawn)	8%
Cc1sc2nc3n(c(=O)c2c1C)NC(=O)CC3	0%
Cn1c(=O)[nH]c(=O)c2c1nc(NC1CCCCC1)n2CC(=O)NC1CCCCC1	0%
COc1ccc(CC(=O)N2CCOCC2)cc1OC	2%
CC(=O)c1ccc(OCC(O)CN2CCN(Cc3ccc4c(c3)OCO4)CC2)cc1 (stereo not drawn)	3%
O=C1c2ccccc2-c2nc3ncnn3c(-c3ccccc3)c21	0%
COc1ccccc1C(=O)Nc1c2c(nn1-c1cccc(C)c1C)CS(=O)(=O)C2	7%
CCOC(=O)C1CN(S(=O)(=O)c2ccc(C)cc2)CCN1S(=O)(=O)c1ccc(C)cc1 (stereo not drawn)	0%
O=C(NC1CCS(=O)(=O)C1)N1CCCCC1 (stereo not drawn)	7%
CC(=O)C1=C(NC(=O)c2ccccc2F)C[C@@H]2[C@H]1C2(C)C	0%

— PubChem BioAssay
